# Only a selection was taken, and hits are over-represented in it overall.
# VACV E9 pol inh – blocks vaccinia virus processive DNA synthesis | in vitro processive DNA synthesis, absorbance read-out; hits give low values | normalized absorbance, % (concentration not given with the values) | hit rate 0.94% among 46,000; in the data active = normalized absorbance mostly below about 85%, no sharp cut-off; inactive = mostly above about 86%
# An asterisk follows results filed as active.
SMILES,VACV E9 pol inh
CCN1CCN(CCCNC(=O)c2cc3cc4ccc(Cl)cc4nc3o2)CC1,94
CC(C)=C(C#N)c1nc2ccccc2n1C,104
Cn1c(=O)oc2cc(S(=O)(=O)NCCC(=O)Nc3cccc(F)c3)ccc21,97
Cc1ccc(-c2noc(CN(C3CCCCC3)S(=O)(=O)c3ccccc3)n2)cc1,64*
CN(C)c1c(C(C#N)=C(C#N)C#N)c2ccccc2n1C,98
O=C(Nc1nc2ccccc2s1)c1ccccc1,101
O=C1/C(=C\c2ccc(Br)o2)CC/C1=C/c1ccc(Br)o1,19*
CN1CN=C(SCc2ccc(Cl)c(Cl)c2)NC1,65
O=C1/C(=C/C2CCCO2)CC/C1=C\C1CCCO1 (stereo unspecified),14*
CN(C)C(C#N)c1c[nH]c2ccccc12 (stereo unspecified),101
O=C1c2ccccc2-c2onc3c(Br)cc(NCc4ccccc4)c1c23,99
O=C(O)CC(c1ccsc1)n1cccc1 (stereo unspecified),102
N=C1c2ccccc2CN1c1ccc2c(c1)OCCO2,104
CN(CC(=O)N1CCCC1)c1nnc(N2CCCC2=O)s1,100
CN1C=C/C(=C\c2cc[n+](C)c3ccccc23)c2ccccc21,84*
O=C1CSc2nnc(C3COc4ccccc4O3)n2N1 (stereo unspecified),103
N#CCOc1ccc2c(C#N)c3ccccn3c2c1,106
Cc1ccc(Cn2nnc3c(=O)n(Cc4cccc(C)c4)cnc32)cc1,96
O=C(O)c1ccccc1NCc1ccccc1Cl,64
CC(=O)Sc1nc(-c2ccc(C)cc2)[nH]c1S(=O)(=O)c1ccccc1,100
CCSC(SCC)=C(C#N)C(=O)Nc1ccccc1,101
Brc1ccc2noc(-c3ccccc3)c2c1,100
Cc1ccc2cc3cc(C(=O)NCCN4CCN(c5cccc(Cl)c5)CC4)sc3nc2c1,104
O=C1c2ccccc2S(=O)(=O)N1CCCCN1C(=O)c2ccccc2S1(=O)=O,108
CCc1ccc(N2Cc3ccccc3C2=N)cc1,99
SMILES,VACV E9 pol inh
O=C(COc1cc2oc(=O)cc(-c3ccccc3)c2cc1Cl)NC1CC1,100
Cc1cc(Nc2cccc(C(F)(F)F)c2)nc2ccc(NC(=O)c3ccccn3)cc12,93
NC(N)=Nc1nc(-c2ccccc2)c2ccccc2n1,51*
CCOC(=O)c1ccc(NC(=O)c2ccc(Cl)cc2)cc1,99
COC(=O)CSc1nc(-c2ccccc2)cc(-c2ccccc2)c1C#N,99
O=C1NC(=O)C(Cc2ccccc2)S1 (stereo unspecified),79*
COc1ccc2c(c1)c(-c1csc(N)n1)c(C)n2C,103
CCOC(=O)c1ccc(N=C(N)SCc2ccc(Cl)cc2)cc1,65*
O=C(/C=C/c1ccco1)/C=C/c1ccco1,8.6*
Cn1nc(Cl)c(Cl)c1Oc1ccccc1,101
Cc1nn(-c2ccccc2)c(C)c1Sc1ccccc1,100
CN(C)C=NC(=S)c1ccc(-c2cccs2)s1,78*
CCOC(=O)c1c(C)n(Cc2ccccc2)c2ccc(OC(C)=O)cc12,100
CCCCN1CCN(c2nc(-c3ccccc3)c3cc(C)ccc3n2)CC1,100
C(=NCc1cccnc1)c1ccc2c(c1)OCO2,106
CCOc1ccccc1N(C)C(=O)COc1cc(=O)n(C)c2ccccc12,88
O=C1c2ccccc2C(=O)c2c1n[n+]([O-])n2-c1ccc(F)cc1,90
O=C(O)c1cc2ccc3cccc4ccc(c1)c2c34,77*
O=C(c1c2c(nc3ccccc13)CCCC2)N1CCOCC1,90
CCn1c(=O)cc(SCC(=O)NCCCN2CCCC2)c2ccccc21,99
Cc1ccc2c(c1)c1nc3ccccc3nc1n2CC(=O)O,75
Cc1noc(C)c1CN1CCN(c2ccccc2)CC1,98
COC(=O)C1CNCCN1c1ccccc1 (stereo unspecified),99
COC(=O)C1C(=O)C2=C(CC1C)NC(=O)CC2c1cccc(OC)c1 (stereo unspecified),94
O=C(CC(c1ccccc1)c1ccccc1)Nc1ccc(Cl)cc1,93
SMILES,VACV E9 pol inh
COC(=O)C1=C(C)N(Cc2cccnc2)C(=O)/C1=C\c1ccccc1C(F)(F)F,100
Cc1nc2ccccc2cc1C(=O)NCc1ccccn1,109
O=C1/C(=C/c2cc3ccccc3o2)CC/C1=C\c1cc2ccccc2o1,99
CN1CCN(c2cc(-c3ccncc3)nc3ccccc23)CC1,83
CCOC(=O)c1cnc2c(ccc3ccccc32)c1NCC(C)C,100
CC1Cc2ccccc2N1C(=O)COc1ccc(C(=O)c2ccc(F)cc2)cc1 (stereo unspecified),103
Cc1cc(C)c(C#N)c(N2C3CCC2CC(O)(c2ccc(F)cc2)C3)n1 (stereo unspecified),97
Cc1ccc(/C=C2/SC(=O)NC2=S)o1,75*
O=C(C1CCCN1S(=O)(=O)c1ccc2nc(-c3ccccc3)[nH]c2c1)N1CCOCC1 (stereo unspecified),106
CC(CN1CCNCC1)(NS(=O)(=O)c1ccccc1)c1ccccc1 (stereo unspecified),96
COc1ccc2c(c1)c(OC)[n+](C)c1c3cc4c(cc3ccc21)OCO4,77*
O=C(COc1ccc(C(=O)c2ccc(F)cc2)cc1)NC1CCCC1,102
CCOC(=O)c1sc2nc3n(c(=O)c2c1C)CCCC3,110
CCC(=O)Nc1nnc(SCc2cccc(F)c2)s1,100
O=C1c2ccccc2-c2onc3c(Br)cc(N4CCCCC4)c1c23,73*
Cc1ccc(NS(=O)(=O)c2ccc3c(c2)oc(=O)n3C(=O)Oc2ccccc2)cc1,100
Fc1ccc(N=Cc2ccsc2)cc1F,102
CNS(=O)(=O)c1ccc(Br)cc1I,99
O=C(Cn1c(=O)c2cccn2c2ccccc21)NC1CCCC1,103
Fc1ccc(CN2CCCN(Cc3ccc(F)cc3)C2c2cccnc2)cc1,105
COc1ccc(/C(O)=C/c2nc3ccc(C(=O)N4CCOCC4)cc3[nH]c2=O)cc1OC,80
CC1=C(C(=O)N2CCOCC2)C(c2ccc(C(F)(F)F)cc2)C2=C(CCCC2=O)N1 (stereo unspecified),100
Nc1cccc(NC(=O)CCC(=O)O)c1,72*
c1ccc(NCn2nnc3ccccc32)cc1,84
c1ccc2cc3c(Nc4ccc(N5CCOCC5)cc4)ccnc3cc2c1,67*
SMILES,VACV E9 pol inh
CC(C)[C@@H]1NC(=O)[C@H](Cc2ccccc2)NC(=O)[C@@H](CC(=O)O)NC(=O)CNC(=O)[C@H](CCCN=C(N)N)NC1=O,101
COC(=O)c1ccc(OCC(O)CN2C(C)(C)CC(O)CC2(C)C)cc1 (stereo unspecified),99
O=C1/C(=C/c2ccco2)CC(c2ccccc2)C/C1=C\c1ccco1 (stereo unspecified),92
OC(CNCc1ccc(-c2cccs2)cc1)C(F)(F)F (stereo unspecified),127
CCc1ccc(OCC(=O)OCC(=O)N2CCc3ccccc3C2)cc1,103
C[n+]1ccc(/C=C/c2ccccc2F)c2ccccc21,100
O=C1CC(Sc2ccc3ccccc3c2)C2COC1O2 (stereo unspecified),36*
O=C(/C=C/c1ccc(Br)o1)/C=C/c1ccc(Br)o1,49*
COc1cccc(/C(O)=C2\C(=O)C(=O)N(c3ccccn3)C2c2ccccc2)c1 (stereo unspecified),94
CCCN1CCN(CCCNC(=O)c2cc3c(s2)-c2ccccc2S(=O)(=O)C3)CC1,93
Cc1ccc(C)n1C(CC(=O)O)c1ccc(F)cc1 (stereo unspecified),82
Cc1ccc2c(c1)N(C(=O)N1CCC(C(=O)O)CC1)CC(C)O2 (stereo unspecified),94
CCc1cc2c(=O)c(-c3ccccc3)coc2cc1O,98
O=C(O)CCC(=O)N1N=C(c2ccccc2)CC1c1ccccc1F (stereo unspecified),100
CC(C)c1ccc(C2C3=C(CCCC3=O)NC3=C2C(=O)c2ccccc23)cc1 (stereo unspecified),100
